Results taken from PubChem BioAssay (NCATS).
“And” between values parts separate entries of the source, which are not always exact repeats. Equal entries are not always repeated. Results filed as inconclusive are left out. The source made the active and inactive calls. The call rests on the fitted dose curve; in most records, active means well fitted cell-killing curve with a large enough effect; inconclusive means small, poorly fitted or top-dose-only effect; inactive means flat fitted curve, though single readings scatter.

assay: Cellular viability qHTS for adrenocortical cancer (ACC) cell line SW-13 (AID 1963989); settings: SW-13 ACC cells viability, CellTiter-Glo, 48 h; activity (max response): hits give low values; further: nearly all actives have a fitted effect of over 65% in size;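 on activity (max response): cells grown in serum-free medium with ITS supplement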
Source text: PI: Naris Nilubol, MD Surgical Oncology Program, National Cancer Institute (NCI) National Institute of Health (NIH), Bethesda, Maryland Adrenocortical cancer (ACC) is a rare malignancy with poor survival outcomes and few treatment options. Currently, mitotane is the only FDA-approved therapy for ACC. Although adjuvant radiation therapy is rarely utilized, it has the potential to improve survival in select cases. Through a quantitative high-throughput drug screen (qHTS), we identified auranofin (AF), a thioredoxin reductase (TXNRD) inhibitor, as a promising candidate drug. This study aims to evaluate whether AF can enhance the efficacy of radiation therapy in the treatment of ACC. Two human ACC cell lines, SW-13 and NCI-H295R, were screened using the National Center for Advancing Translational Sciences (NCATS) Pharmaceutical Collection (NPC) and the Mechanism Interrogation PlatE (MIPE) library (~4,991 compounds). CellTiter-Glo (Cat # G7570, Promega, Madison, WI) was utilized to measure cell viability. Described herein are the results of the corresponding viability assay.
PROTOCOL TABLE (as described by Inglese J, Shamu CE and Guy RK. 2007) SEQUENCE No. (e.g., 1, 2, 3, etc.); […] (e.g., Cells, Incubation, Reagent, etc.); VALUE; DESCRIPTION. 1; Cells; 5 uL; white, solid-bottom, 1536-well tissue-culture treated plates. 2; Time; overnight culture at 37C with 5% CO2. 3; Compounds and control; 23 nL; Kalypsis pin tool (Wako USA) equipped with a 1536-well pin head to transfer to the assay plates. 4; Time; 48 hours; 37C with 5% CO2. 5; Reagent; 4 uL; CellTiter-Glo luminescent substrate mix. 6; Time; 20 min at room temperature. 7; Detection; Luminescence; ViewLux plate reader NOTES (numbers refer to Sequence numbers above) 1. SW13 cells were harvested from a T175 flask and resuspended in ITS-supplemented DMEM serum-free medium at a concentration of 300 000 cells/mL. Then 5 uL of resuspended cells were dispensed into each well of white, solid-bottom, 1536-well tissue-culture-treated plates using a multidrop combi dispenser. The plates were covered with stainless steel gasket lids. 2-3. The plates were cultured overnight at 37C with 5% CO2. Twenty-three nL of compounds (eight selected concentrations from the NPC / MIPE) or positive control (10 mM stock of bortezomib) in DMSO was transferred to each well of the assay plate using a pin tool (Kalypsys, San Diego, CA, USA). The final concentration of the compounds in the 5 uL assay volume ranged from 0.5 nM to 46 uM. 4-6. After 48 hours of incubation at 37C and 5% CO2, 4 uL of CellTilter-Glo luminescent substrate mix (Promega, Madison, WI, USA) was added to each well. Then the plates were incubated for 20 minutes at room temperature. 7. After incubation, luminescence was measured using a ViewLux plate reader (PerkinElmer, Waltham, MA, USA) with a clear filter was used to measure the number of metabolically competent cells. To determine compound activity in the qHTS assay, the titration-response data for each sample was plotted and modeled by a four-parameter logistic fit yielding IC50 and efficacy (maximal response) values. […] REFERENCES: Inglese J, Shamu CE and Guy RK, Reporting data from high throughput screening of small molecule libraries, Nature Chemical Biology, 2007, 3(8): 438-441. doi.org/10.1038/nchembio0807-438.
On the % scale 0 is the no-effect control and ±100 the full control effect.

Row | Structure (SMILES) | activity (max response) | Potency
1 | Cc1[nH]c(=O)c(C#N)cc1-c1ccncc1 | 14.7% (inactive) and 1.4% (inactive) and -7.07% (inactive) | 
2 | CCCCCCCCCCCC(CC1OC(=O)C1CCCCCC)OC(=O)C(CC(C)C)NC=O (stereo not given) | 11.6% (inactive) | 
3 | CN1CCN(CCCNc2ncc(Cl)c(-c3cc4c(C(=O)NC5CC5)cccc4s3)n2)CC1 | 0.565% (inactive) | 
4 | Cc1ccc(S(=O)(=O)NC(=O)NN2CC3CCCC3C2)cc1 (stereo not given) | 5.83% (inactive) and 9.36% (inactive) | 
5 | Cc1cn([C@@H]2C[C@@H](O)[C@H](CO)O2)c(=O)[nH]c1=O | -17.5% (inactive) | 
6 | C[N+]1(CC2COC(c3ccccc3)(C3CCCCC3)O2)CCCCC1 (stereo not given) | -27.2% (inactive) | 
7 | Cn1cc[nH]c1=S | 12% (inactive) | 
8 | CC(C)(C)C(=O)C(Oc1ccc(Cl)cc1)n1ccnc1 (stereo not given) | -11.3% (inactive) | 
9 | C[C@]12CCC(=O)C=C1CC[C@H]1[C@@H]3CC[C@](O)(C(=O)CO)[C@@]3(C)C[C@H](O)[C@@]12F | 6.22% (inactive) | 
10 | Nc1nccc(Oc2ccc(NC(=O)c3c[nH]cc(-c4ccc(F)cc4)c3=O)cc2F)c1Cl |  | 8.91 µM (active)
11 | O=C(O)CCc1nc2ccccc2[nH]1 | 0.871% (inactive) | 
12 | COc1cc(OC)c(/C=C/S(=O)(=O)Cc2ccc(OC)c(NCC(=O)O)c2)c(OC)c1 |  | 0.02 µM (active)
13 | CC(=O)Oc1ccccc1C(=O)Nc1ncc([N+](=O)[O-])s1 | 7.32% (inactive) and 2.04% (inactive) | 
14 | Cc1ccccc1-n1c(Cn2nc(-c3cccc(O)c3)c3c(N)ncnc32)nc2cccc(C)c2c1=O | -11.8% (inactive) | 
15 | CO[C@@]1(NC(=O)CSC[C@@H](N)C(=O)O)C(=O)N2C(C(=O)O)=C(CSc3nnnn3C)CS[C@@H]21 | -7.39% (inactive) | 
16 | FC(F)(F)c1ccc(Nc2nc3ccc(Oc4ccnc(-c5ncc(C(F)(F)F)[nH]5)c4)cc3[nH]2)cc1 |  | 22.4 µM (active)
17 | Cc1cc(Oc2ccc3nc(COc4ccc(CC5SC(=O)NC5=O)cc4)n(C)c3c2)cc(C)c1N (stereo not given) | -6.08% (inactive) | 
18 | S=P(N1CC1)(N1CC1)N1CC1 | 10.4% (inactive) | 
19 | Cc1nn(C)c2c1C(c1ccc(C(F)(F)F)cc1)C(C#N)=C(N)O2 (stereo not given) | -18.7% (inactive) | 
20 | Cc1coc2c1C(=O)C(=O)c1c-2ccc2c1CCCC2(C)C | 2.82% (inactive) | 

Row | Structure (SMILES) | activity (max response) | Potency
21 | O=c1[nH]c(=O)n([C@H]2O[C@H](CO)[C@@H](O)[C@@H]2O)cc1/C=C\Br | -3.87% (inactive) | 
22 | CC(C)=CCC[C@](C)(O[C@@H]1O[C@H](CO[C@@H]2O[C@H](CO)[C@@H](O)[C@H](O)[C@H]2O)[C@@H](O)[C@H](O)[C@H]1O)[C@H]1CC[C@]2(C)[C@@H]1[C@H](O)C[C@@H]1[C@@]3(C)CC[C@H](O[C@@H]4O[C@H](CO)[C@@H](O)[C@H](O)[C@H]4O[C@@H]4O[C@H](CO)[C@@H](O)[C@H](O)[C@H]4O)C(C)(C)[C@@H]3CC[C@]12C | -6.63% (inactive) | 
23 | Nc1nc(OCc2cc(Br)cs2)c2[nH]cnc2n1 | -10.5% (inactive) | 
24 | Cc1ccc(O)c(-n2nc3ccccc3n2)c1 | -8.34% (inactive) | 
25 | CCN(CC)C(=O)c1cccc(C)c1 | 6.94% (inactive) | 
26 | CN1C[C@H]2c3ccccc3Oc3ccc(Cl)cc3[C@@H]2C1 | -18.3% (inactive) | 
27 | O=C(O)Cn1cnnn1 | 12.6% (inactive) | 
28 | NS(=O)(=O)c1ccc(NC(=O)CCC(=O)O)cc1 | 4.28% (inactive) | 
29 | Cc1cnc(NC(=O)c2cc(Oc3cnc(C(=O)N(C)C)nc3)c3cc(C)oc3c2)cn1 | -13.9% (inactive) | 
30 | CCc1cccc2c(CCO)c[nH]c12 | 12.9% (inactive) | 
31 | CN(C)CCn1nnnc1SCC1=C(C(=O)O)N2C(=O)[C@@H](NC(=O)Cc3csc(N)n3)[C@H]2SC1 | 8.48% (inactive) | 
32 | COC(=O)/C=C/C(=O)N(O)CCCCNCc1ccc(COC(=O)Nc2cccc3ccccc23)cc1 | -10.5% (inactive) | 
33 | CN1CCC(=C2c3ccccc3C=Cc3ccccc32)CC1 |  | 25.1 µM (active)
34 | Cc1nc(C(=O)NCC(=O)O)c(O)c2ccc(Oc3ccccc3)cc12 | 0.299% (inactive) | 
35 | C=CCNC1=C2CC(C)CC(OC)C(O)C(C)/C=C(\C)C(OC(N)=O)C(OC)/C=C/C=C(\C)C(=O)NC(=CC1=O)C2=O (stereo not given) |  | 3.16 µM (active)
36 | c1cc(CN2CCCNCCNCCCNCC2)ccc1CN1CCCNCCNCCCNCC1 | -19.4% (inactive) | 
37 | Cc1ccsc1C(=CCCN1CCC[C@@H](C(=O)O)C1)c1sccc1C | 0.503% (inactive) and 7.63% (inactive) | 
38 | CCCNC(C)(C)COC(=O)c1ccccc1 | -2.6% (inactive) | 
39 | COc1ccc(-c2nc(N3CCOCC3)c3sc(CN(C)c4ncc(C(=O)NO)cn4)cc3n2)cn1 |  | 0.355 µM (active)
40 | N[C@@H](CCC(=O)N[C@@H](CS)C(=O)NCC(=O)O)C(=O)O | -1.28% (inactive) | 
